TWEAK Fn14 block: blocks TWEAK-Fn14 interaction in a reporter cell assay; 2% of 360,000 active; inhibition, % at 10 µM; TWEAK-stimulated Fn14 reporter cells, luciferase luminescence, 8 h; in the data active = inhibition above about 50%
LGR2 antag: inhibitors of bursicon-induced Drosophila LGR2 receptor cAMP signaling; HEK293 LGR2, CRE-luciferase, bursicon-stimulated, 4 h; inhibition, % at 9.99 µM; 0.35% of 380,000 active; AID 720647;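 active = drop in luminescence signal, shown as inhibition above about 50% in the replicate tests, limit read from the data, passing the limit was not always enough; inconclusive = probably only some replicates passing the limit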;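 note: agonist challenge used bursicon conditioned medium at about half maximal strength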
EWS-Fli inh: blocks EWS/Fli oncoprotein-driven transcription. A673 NR0B1-luciferase reporter, viability-normalised. inhibition, % at 12.6 µM. 0.67% of 350,000 active. AID 651661;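 active = mean inhibition of at least 50% after viability correction, with every replicate also passing that limit; inconclusive = mean reaches 50% but only one of two replicates passes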;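 note: firefly luciferase signal divided by Alamar Blue viability fluorescence both relative to DMSO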
TROY signal inh: inhibitors of TROY-dependent NF-kB signaling. Q293 LMP1-TROYcd NF-kB luciferase reporter, 4 h. inhibition, % at 10 µM. 0.98% of 360,000 active. AID 1347056;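 active = compounds whose plate-normalised and pattern-corrected inhibition of the luciferase reporter signal at the single screening dose is 50% or more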
LMP1 NFkB inh: reduces LMP1-driven NF-kappaB luciferase signal | LMP1-induced NF-kappaB luciferase reporter cells, luminescence | AID 504558 | inhibition, % at 12.5 µM | 0.69% of 350,000 active; in the data active = inhibition above about 41%; inconclusive = no clear call, values can overlap the other calls;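 note: 0% = neutral control wells and 100% = reference inhibitor control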
Numbers without * were called inactive; ? = inconclusive; nt = no result given. The list is not random: actives were taken first. Their share in the collection is about 2.6%.

SMILES	TWEAK Fn14 block	LGR2 antag	EWS-Fli inh	TROY signal inh	LMP1 NFkB inh
O=C1C=C(Nc2ccc(Cl)cc2)CC(c2ccco2)C1 (configuration not stated)	55.9*	nt	nt	nt	-10.5
c1ccc(N2CCN(c3ncnc4scc(-c5cccs5)c34)CC2)cc1	64.3*	33.6	nt	31.0	7.1
CC(NC(=O)COC(=O)/C=C/c1ccc(Cl)cc1)c1ccccc1 (configuration not stated)	8.2	3.2	11.5	1.8	-18.5
S=C(Nc1cccc(Cl)c1)Nc1cccc2cnccc12	76.2*	nt	nt	33.9	2.4
CCCCCCCCCc1nc2sc3c(c2c(=O)n1NC(=O)c1ccc([N+](=O)[O-])cc1)CC(C)(C)OC3	55.7*	23.7	nt	42.5	2.8
O=C(CCN1C(=O)/C(=C/c2ccc3c(c2)OCO3)SC1=S)Nc1cccc(C(=O)O)c1	-8.7	-5.2	-9.4	-50.8	5.4
CC(C)NC(=O)Nc1ccc2c(c1)C(=O)N([C@H](C)CO)C[C@H](C)[C@H](CN(C)S(=O)(=O)c1cn(C)cn1)OCCCC[C@@H](C)O2	nt	1.4	-13.9	nt	nt
O=C(c1cc(S(=O)(=O)NCc2ccco2)ccc1Br)N1CCOCC1	23.3	7.1	5.9	2.4	70.9*
CCOC(=O)CSc1nc2cc3c(cc2cc1C#N)OCO3	-6.4	nt	nt	-59.8	-16.4
Cc1ccc(S(=O)(=O)N2CCOCC2)cc1C(=O)NCCN1C(=O)S/C(=C\c2ccccc2Cl)C1=O	-0.6	28.7	nt	2.8	0.4
O=C1S/C(=C/c2ccc(N3CCOCC3)o2)C(=O)N1Cc1ccc(F)cc1	-11.1	nt	nt	2.5	-4.1
Cc1cccc(NC(=O)COc2ccc3c(c2)CCC3)n1	-15.3	-80.3	-18.6	-58.4	-4.1
COc1ccc(S(=O)(=O)N2c3ccccc3OCC2c2ccccc2)cc1 (configuration not stated)	79.2*	nt	nt	40.9	18.3
O=C(O)/C=C/c1ccc([N+](=O)[O-])o1	2.8	4.6	5.0	0.8	-3.9
O=C(Nc1ccc(Cc2nc3ccccc3s2)cc1)c1ccncc1	59.4*	7.2	-1.3	27.5	10.8
COCC(=O)N(C)C[C@@H]1Oc2cc(C#CCN(C)C)ccc2S(=O)(=O)N([C@@H](C)CO)C[C@H]1C	nt	-54.9	-7.7	nt	nt
O=C(O)c1ccc(N/N=C/c2ccc(OC(=O)c3ccccc3Cl)cc2)cc1	95.8*	57.6*	-53.9	54.7*	25.0
Cc1nn(-c2ccccc2Cl)c(Cl)c1/C=N/Nc1cccc(C(=O)O)c1	-22.7	80.0*	nt	-104.2	69.1*
O=C(Nc1ccncc1)Nc1ccncc1	10.8	4.7	17.6	13.7	-5.7
Cc1nn(-c2ccccc2)c(C)c1NC(=O)COc1ccccc1C#N	-8.5	-3.8	-1.9	-6.4	3.7
CC(C)CC#Cc1cnc2c(c1)C(=O)N([C@H](C)CO)C[C@H](C)[C@H](CN(C)Cc1ccccn1)O2	nt	-8.9	-7.9	nt	nt
N=c1c(S(=O)(=O)c2ccc(Br)cc2)cc2c(=O)n3ccccc3nc2n1Cc1ccco1	46.3	9.7	nt	29.4	-5.0
COc1ccc2cnn(CCOc3ccccc3)c(=O)c2c1OC	51.4*	nt	nt	32.5	10.9
CN(C)/C=N/C(=S)Nc1ccc(F)cc1	88.1*	nt	nt	nt	-0.7
CCCCNc1nc(N)nc(-c2cc(Cl)ccc2O)n1	81.8*	1.5	nt	28.2	-40.3
SMILES	TWEAK Fn14 block	LGR2 antag	EWS-Fli inh	TROY signal inh	LMP1 NFkB inh
CCOc1ccc(/C=C/C(=O)c2ccccc2)cc1OC	15.0	-71.8	nt	-57.4	-5.9
COc1ccc(CCNC(=O)c2ccc(CSc3ccc(Cl)cc3)o2)cc1OC	67.6*	1.7	14.4	44.3	nt
COc1ccc(CCNC(=O)c2cc3c(=O)n4ccccc4nc3n(Cc3ccco3)c2=N)cc1OC	96.3*	-18.8	nt	62.5*	2.5
COC(=O)N(C)C[C@H]1OCc2ccccc2-c2c(n(C)c3ccccc23)C(=O)N([C@H](C)CO)C[C@H]1C	nt	-4.8	-10.0	nt	nt
C[C@@H]1CCCCO[C@@H](CN(C)S(=O)(=O)c2ccccc2)[C@@H](C)CN([C@@H](C)CO)C(=O)c2cc(NC(=O)NC3CCCCC3)ccc2O1	nt	7.8	1.1	nt	nt
C[C@@H]1CCCCO[C@@H](CN(C)C(=O)CCC(F)(F)F)[C@@H](C)CN([C@H](C)CO)C(=O)c2cc(NC(=O)CCCCCC(=O)Nc3ccccc3N)ccc2O1	nt	9.6	-2.2	nt	nt
O=C(Nc1ccc(F)cc1F)c1ccc2c(c1)OCCO2	4.2	-9.0	-25.5	-4.0	5.1
CC(C)(C)OC(=O)NCCCCCNC(=O)c1[nH]cnc1C(=O)Nc1ccc(Cl)cc1	62.0*	13.9	29.2	57.5*	7.8
O=[N+]([O-])c1ccc(NN=Cc2ccccc2)nc1	-12.3	-40.9	-59.9	-67.9	-46.2
CCCc1ccc(C(C)NC(=O)c2cnccn2)cc1 (configuration not stated)	85.1*	nt	nt	nt	13.0
Cc1ccc2nc(NC(=O)c3ccccn3)sc2c1	98.1*	102.6*	83.9*	86.1*	81.5*
CN1OC[C@@H]2CN(C(=O)C(C)(C)C)[C@H](c3cccc(Br)c3)C[C@@H]21	60.5*	-4.4	-3.4	64.2*	-4.0
CCCNC(=O)N1C[C@@H](C)[C@@H](OC)CN(C)C(=O)c2ccc(NS(C)(=O)=O)cc2OC[C@H]1C	nt	11.3	-0.4	nt	nt
CCn1nc([N+](=O)[O-])c(C(C#N)c2nc3ccccc3n2C)c(Cl)c1=O (configuration not stated)	69.4*	2.9	13.4	9.1	0.7
CCCN(C)C[C@@H]1Oc2cc(-c3ccccc3C)ccc2S(=O)(=O)N([C@@H](C)CO)C[C@@H]1C	nt	-11.8	7.1	nt	nt
c1ccc2c(-c3cncc4ccccc34)cncc2c1	54.4*	13.8	-10.0	34.2	9.3
CN(C)c1ccc(/C=C(\C#N)c2ccccc2)cc1	28.2	nt	nt	-18.6	4.9
O=C(Nc1cccc(Cl)c1)Nc1cc(S(=O)(=O)N2CCCCC2)ccc1Cl	83.7*	33.9	22.8	55.6*	4.1
COc1ccccc1C(=O)Nc1c[nH]c(=O)[nH]c1=O	3.4	5.0	-1.4	-10.3	52.5*
Cc1ccc2nc(-c3ccc(NC(=O)C4CCCO4)cc3)[nH]c2c1 (configuration not stated)	69.8*	60.0*	nt	44.2	34.4
COc1ccc(CCn2c(=N)c(C(=O)NCc3ccco3)cc3c(=O)n4ccccc4nc32)cc1OC	-7.6	-1.3	3.0	-4.3	-0.1
O=C(c1ccccn1)N1CC2(C1)[C@H](c1ccccc1)[C@@H](CO)N2Cc1ccccc1	nt	-14.1	-5.3	nt	nt
CCOC(=O)C(=NC1CCCCC1)NNc1cccc(C(F)(F)F)c1	-6.5	-4.0	nt	0.4	-13.8
CCC(=O)N(C)/C=C1\Sc2ccccc2C1=O	-21.4	-47.8	nt	11.8	76.0*
COc1ccc(-c2csc(N3CCN(c4cc(C)nc5ccccc45)CC3)n2)cc1OC	52.0*	nt	29.5	41.6	31.1
